We go through 17 compounds from PubChem BioAssay.

The source made the active and inactive calls.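 How the source made its calls, unless noted: active means at least 20% inhibition of 6-phosphogluconate dehydrogenase activity; inactive means the rest.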

The target of experiment [1] is 6-phosphogluconate dehydrogenase, decarboxylating (Homo sapiens) (UniProt P52209). The experiment can be described thus: inhibition of human phosphogluconate dehydrogenase – biochemical, recombinant enzyme, NADPH absorbance, primary screen (AID 1159550). The note with it: recombinant 6PGD, NADPH absorbance 341 nm; at 10 µM; stronger effect = higher value.
6-phosphogluconate dehydrogenase, decarboxylating (Homo sapiens), sequence (P52209 whole entry, looked up): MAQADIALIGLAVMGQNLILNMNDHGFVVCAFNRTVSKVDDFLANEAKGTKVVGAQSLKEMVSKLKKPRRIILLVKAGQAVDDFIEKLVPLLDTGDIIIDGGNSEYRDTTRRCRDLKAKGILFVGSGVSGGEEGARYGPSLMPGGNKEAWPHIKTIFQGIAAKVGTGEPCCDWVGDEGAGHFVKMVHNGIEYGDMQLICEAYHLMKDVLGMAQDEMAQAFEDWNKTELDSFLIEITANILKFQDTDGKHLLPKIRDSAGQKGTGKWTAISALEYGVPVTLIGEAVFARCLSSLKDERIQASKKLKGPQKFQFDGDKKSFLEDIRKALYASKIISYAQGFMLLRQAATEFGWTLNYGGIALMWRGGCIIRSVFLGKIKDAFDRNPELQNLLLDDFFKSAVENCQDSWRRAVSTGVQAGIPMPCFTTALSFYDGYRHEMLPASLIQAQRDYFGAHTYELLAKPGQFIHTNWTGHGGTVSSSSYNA
Experiment [2] can be described thus: EMT-state selective cytotoxicity in co-culture – imaging, PC-3E GFP, TEM4-18 mCherry, primary screen (AID 1345086;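 active means compounds killing one labelled cell type while sparing the other, by normalised counts and ratio limits, not self-fluorescent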;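 on all read-outs here: cells exposed to compound for 72 h before imaging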;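 on red/green cell ratio (normalised): normalised mesenchymal count divided by normalised epithelial count so high means epithelial killing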). The note with it: PC-3E GFP / TEM4-18 mCherry co-culture, imaging cell counts, at 1 µM; for red/green cell ratio (normalised): actives lie on both sides, counts scaled to control wells, 1 = unselective.
Experiment [3] addresses Mitogen-activated protein kinase 7 (Homo sapiens) (UniProt Q13164). The experiment can be described thus: Gal4-ERK5 driven luciferase induction – cell-based, HTS, primary screen (AID 1508626;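 active means luciferase signal above three times the same-plate solvent-only control wells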;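 further: luciferase driven by Gal4-ERK5 fusion binding five Gal4 sites before minimal TATA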). The conditions noted are these: HeLa Gal4-ERK5 transactivation, 18 h, at 5 µM, stronger effect = higher value.
The mark [4] stands for this setting: measured here: epithelial PC-3E GFP cell survival.
[5] abbreviates: measured here: mesenchymal TEM4-18 mCherry cell survival.

Mitogen-activated protein kinase 7 (Homo sapiens), sequence (Q13164 whole entry, looked up, the tested form may be a part): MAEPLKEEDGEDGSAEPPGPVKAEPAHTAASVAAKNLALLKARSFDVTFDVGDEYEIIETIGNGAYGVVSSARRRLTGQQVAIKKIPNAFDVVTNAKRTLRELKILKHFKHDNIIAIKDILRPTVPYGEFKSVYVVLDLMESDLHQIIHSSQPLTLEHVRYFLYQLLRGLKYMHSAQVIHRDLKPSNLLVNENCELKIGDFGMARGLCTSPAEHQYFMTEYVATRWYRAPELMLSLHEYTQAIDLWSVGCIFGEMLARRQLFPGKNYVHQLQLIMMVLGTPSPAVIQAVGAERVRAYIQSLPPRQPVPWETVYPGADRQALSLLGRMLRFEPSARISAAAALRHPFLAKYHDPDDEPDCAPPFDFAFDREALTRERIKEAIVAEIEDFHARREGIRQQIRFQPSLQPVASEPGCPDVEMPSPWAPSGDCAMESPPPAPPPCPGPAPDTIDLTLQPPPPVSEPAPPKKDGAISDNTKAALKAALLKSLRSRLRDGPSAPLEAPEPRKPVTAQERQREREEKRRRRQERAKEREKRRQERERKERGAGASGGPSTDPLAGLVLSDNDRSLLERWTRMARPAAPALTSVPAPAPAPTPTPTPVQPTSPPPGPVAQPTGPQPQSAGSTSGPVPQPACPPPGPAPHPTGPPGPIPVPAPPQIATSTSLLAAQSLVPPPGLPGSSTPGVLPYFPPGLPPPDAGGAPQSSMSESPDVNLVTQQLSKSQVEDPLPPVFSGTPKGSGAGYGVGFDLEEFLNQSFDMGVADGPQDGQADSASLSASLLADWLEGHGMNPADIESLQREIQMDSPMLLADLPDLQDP

As for `COc1c(O)cccc1O`, in experiment [1], the inhibition is -5.16% (inactive). Besides, the red/green cell ratio (normalised) in experiment [2] is 0.77 (inactive). Further, the normalised cell number is 0.96 in experiment [2] (setting [4]) and 0.74 in experiment [2] (setting [5]). For the same compound, in experiment [3], the luciferase signal was 76 AU (inactive).
Consider `Cc1cc(O)c(C=O)c(O)c1C(=O)O`, for which, in experiment [1], the inhibition is 15% (inactive). Moreover, the red/green cell ratio (normalised) in experiment [2] is 0.84 (inactive). Moreover, the normalised cell number in experiment [2] (setting [4]) was found to be 1.14; in experiment [2] (setting [5]) it was 0.95. For the same compound, the luciferase signal in experiment [3] is 120 AU (inactive).
The matching figures for `COc1cc(/C=C/C(=O)O)cc(OC)c1OC`: -1.71% (inactive), 0.99 (inactive), 1.06, 1.04 and 52 AU (inactive).
The matching figures for `COc1ccc(C(=O)/C=C/c2ccccc2)cc1`: 8.83% (inactive), 1.17 (inactive), 0.89, 1.04 and 88 AU (inactive).
Turning to `Cc1cc(O)c(C)c(O)c1C(=O)O`, the inhibition in experiment [1] was -9.88% (inactive). Further, in experiment [2], the red/green cell ratio (normalised) was 0.88 (inactive). Besides, the normalised cell number in experiment [2] (setting [4]) was 1.09; in experiment [2] (setting [5]), 0.97. For the same compound, the luciferase signal in experiment [3] was 72 AU (inactive).
With `Cc1cc(=O)oc2cc(O)c(O)cc12`, the inhibition in experiment [1] was 8.55% (inactive). The red/green cell ratio (normalised) in experiment [2] is 0.79 (inactive). Besides, the normalised cell number worked out at 1.15 in experiment [2] (setting [4]) and 0.91 in experiment [2] (setting [5]). Moreover, the luciferase signal in experiment [3] is 60 AU (inactive).
Take `O=C(O)c1cccc(O)c1O`: the inhibition in experiment [1] is 4.23% (inactive). In experiment [2], the red/green cell ratio (normalised) was 0.96 (inactive). Further, the normalised cell number worked out at 1.23 in experiment [2] (setting [4]) and 1.19 in experiment [2] (setting [5]). For the same compound, in experiment [3], the luciferase signal was 20 AU (inactive).
As to `c1ccc2c(c1)CN1CCCC1=N2`, the inhibition in experiment [1] was -1.15% (inactive). For the same compound, in experiment [2], the red/green cell ratio (normalised) was 1.13 (inactive). Further, the normalised cell number was determined as 0.94 in experiment [2] (setting [4]) and 1.06 in experiment [2] (setting [5]). The luciferase signal in experiment [3] is 52 AU (inactive).
Regarding `CC1(C)C=Cc2cc3ccc(=O)oc3cc2O1`, the inhibition in experiment [1] was 5.11% (inactive). For the same compound, the red/green cell ratio (normalised) in experiment [2] is 0.99 (inactive). Besides, the normalised cell number in experiment [2] (setting [4]) amounted to 1.07; in experiment [2] (setting [5]), 1.05. Moreover, the luciferase signal in experiment [3] is 56 AU (inactive).
In the case of `C=C(C)C1CC=C(CO)CC1` (stereo not given), the inhibition in experiment [1] is 1.85% (inactive). Besides, the red/green cell ratio (normalised) in experiment [2] is 1.04 (inactive). Also, the normalised cell number in experiment [2] (setting [4]) turned out to be 0.95; in experiment [2] (setting [5]) it was 0.99. Further, the luciferase signal in experiment [3] was 68 AU (inactive).
`NCCC(=O)N[C@@H](Cc1cnc[nH]1)C(=O)O`: in experiment [1], the inhibition is -1.18% (inactive). Besides, the red/green cell ratio (normalised) in experiment [2] is 1.1 (inactive). Further, the figures for the normalised cell number in experiment [2] (setting [4]) and in experiment [2] (setting [5]) were 0.93 and 1.03, respectively. Moreover, the luciferase signal in experiment [3] is 100 AU (inactive).
As for `Nc1nc2ncc(=O)[nH]c2c(=O)[nH]1`, the inhibition in experiment [1] was -1.84% (inactive). Also, the red/green cell ratio (normalised) in experiment [2] is 1.01 (inactive). The normalised cell number in experiment [2] (setting [4]) is 1.17; in experiment [2] (setting [5]), 1.18. For the same compound, the luciferase signal in experiment [3] was 56 AU (inactive).
As to `COc1ccc(-c2oc3ccccc3c(=O)c2O)cc1OC`, the inhibition in experiment [1] is 8.6% (inactive). Moreover, in experiment [2], the red/green cell ratio (normalised) is 0.86 (inactive). The normalised cell number came out at 1.06 in experiment [2] (setting [4]) and 0.91 in experiment [2] (setting [5]). In experiment [3], the luciferase signal was 52 AU (inactive).
Take `C=C1CCC(C2CC(=O)OC2=O)C(=O)CCC2C1CC2(C)C` (stereo not given): the inhibition in experiment [1] is 13.1% (inactive). In addition, the red/green cell ratio (normalised) in experiment [2] is 0.84 (inactive). The values for the normalised cell number in experiment [2] (setting [4]) and in experiment [2] (setting [5]) were 1.27 and 1.06, respectively. Moreover, in experiment [3], the luciferase signal was 144 AU (inactive).
With `CC1(C)CC2C1CCC1(C)OC2(C)CCC1O` (stereo not given), in experiment [1], the inhibition is 12.8% (inactive). Also, the red/green cell ratio (normalised) in experiment [2] is 1.07 (inactive). Moreover, the normalised cell number in experiment [2] (setting [4]) was 0.96; in experiment [2] (setting [5]) it was 1.03. The luciferase signal in experiment [3] is 100 AU (inactive).
The matching figures for `C=C1C2CC[C@@]3(C)[C@H](c4ccoc4)OC(=O)C[C@]13O[C@H]1CC(O)C(C)(C)C(CC(=O)OC)[C@@]21C` (stereo not given in full): 24.1% (active), 1.02 (inactive), 0.98, 1 and 16 AU (inactive).
On to `COc1cc(O)c(C(=O)c2ccccc2)cc1O`, for which the inhibition in experiment [1] was -3.44% (inactive). Further, the red/green cell ratio (normalised) in experiment [2] was 0.89 (inactive). The results for the normalised cell number in experiment [2] (setting [4]) and in experiment [2] (setting [5]) were 1.31 and 1.17, respectively. In addition, the luciferase signal in experiment [3] was 48 AU (inactive).

Usually inhibition stands for the relative decrease from the control value, in per cent.
